Measurements as given in PubChem BioAssay AID602252 (Broad Institute, 2012).
About 2,700 (0.9%) of roughly 300,000 compounds were called active. For the sample, actives were picked, then their nearest neighbours and some compounds at random. A number with no mark means an inactive call.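 How the source made its calls: active means mean inhibition of at least 30% with at least half of replicates also reaching 30%; inconclusive means no clear call, values can overlap the other calls; inactive means the rest.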

Each compound was assayed against Golgi-associated PDZ and coiled-coil motif-containing protein (Homo sapiens) (UniProt Q9HD26) (assay: untagged CAL PDZ binding inhibitors, primary screen, biochemical, fluorescence polarization, HTS (AID 602252;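 further: 0% = DMSO neutral control and 100% = excess unlabeled competitor peptide PRC23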)). Conditions: purified CAL PDZ, TMR-peptide fluorescence polarization, 1 h; at 24.9 µM; stronger effect = higher value.
For `CN(Cc1ccccc1)C(=O)COc1ccccc1`, the inhibition was 34.5% (active).
Work on `COC(=O)[C@]1(Cc2ccccc2)N[C@H](CN(C)S(=O)(=O)c2ccc(OC(F)(F)F)cc2)[C@@H]2C(=O)N(C)C(=O)[C@@H]21` yielded an inhibition of -4.26%.
`O=Cc1ccc(Oc2cccc(C(F)(F)F)c2)nc1` gave an inhibition of 2.04%.
Work on `O=C1CN(C(=O)COC(=O)/C=C/c2ccc(F)cc2)c2ccccc2N1` yielded an inhibition of -2.46%.
With `CS(=O)(=O)N(CC(=O)Nc1ccc(F)cc1)C1CCCCC1` the inhibition was -14.6%.
In the case of `O=C(Nc1ccc(F)cc1)C(=O)c1cn(CC(=O)N2CCOCC2)c2ccccc12`, the inhibition is reported as 45.3% (active).
Compound `Cc1nn(C)c(Oc2ccccc2)c1[N+](=O)[O-]` has an inhibition of -1.91%.
Compound `Cc1ccc(NC(=O)c2ccc(Cl)nc2)cc1S(=O)(=O)N1CCOCC1` has an inhibition of -1.23%.
With `C=CCC[C@H](Cc1ccc(F)cc1)C(=O)OC[C@@H](NC(=O)[C@@H](CC=C)CC(=O)N[C@H](CO)Cc1ccccc1)C(C)(C)C` the inhibition was 40.2% (active).
Compound `CC(C)NC(=O)Nc1cccc2c1O[C@@H](CN(C)S(=O)(=O)c1ccc(F)cc1)[C@@H](C)CN([C@H](C)CO)C2=O` has an inhibition of -0.185%.
`O=C1[C@@H](c2ccccc2)[C@@H](c2ccccc2)N1c1cccnc1` showed an inhibition of -3.46%.
Compound `Cc1ccc(C(=O)N2CCCC(c3ccccc3)=N2)cc1` has an inhibition of 4.38%.
For `Cc1ccc(N=Cc2c(O)cc(C)oc2=O)c(C)c1`, the inhibition was -1.38%.
With `O=C(N/N=C1\CCSC1)c1cc(Cl)ccc1O` the inhibition was 39.8% (active).
With `Cc1noc(NS(=O)(=O)c2ccc(NC(=O)C34CCC(CC3)C4)cc2)c1C` the inhibition was -5.91%.
`c1ccc(-c2c[nH]c(-c3ccccc3)c2)cc1` gave an inhibition of -3.72%.
In the case of `O=C(Nc1c(Br)cc2c(c1Br)Cc1cc([N+](=O)[O-])ccc1-2)C(Cl)Cl`, the inhibition is reported as -7.68%.
`Cc1ccc(NC(=O)CCC(=O)N2CCC(c3ccccc3)=N2)cc1S(=O)(=O)N1CCCCC1` gave an inhibition of -3.11%.
With `CC(C)(C)OC(=O)N1CCC(C(=O)Nc2cccc(C(=O)NCCc3ccccc3)c2)CC1` the inhibition was -2.65%.
Compound `NC(=O)C1(Nc2ccc([N+](=O)[O-])cc2)CCCC1` has an inhibition of -0.108%.
`CCOc1ccc(NC(=O)CN(C)C(=O)CSc2ccccc2)cc1OCC` showed an inhibition of -0.51%.
In the case of `CCCCNC(=O)C(C)N(CCN(C)C)C(=O)CCCN1C(=O)NC(c2ccc(Cl)cc2)C(C(=O)OCc2ccccc2)=C1C` (stereo not given), the inhibition is reported as -4.12%.
`C=CCn1c(=O)c(C(=O)Nc2ncccc2O)c(O)c2ccccc21` gave an inhibition of -2.5%.
`C=CCSc1nc2c(c(=O)[nH]c(=O)n2C)n1Cc1ccccc1` was tested, and the inhibition was 59.3% (active).
In the case of `Fc1ccc2cnc(-c3ccccc3)cc2c1`, the inhibition is reported as -0.668%.
For `O=C(O)CN1CCN(C(c2ccccc2)c2ccccc2)CC1`, the inhibition was 0.69%.
In the case of `CN(C(=O)c1ccno1)c1nnc(-c2cccnc2)s1`, the inhibition is reported as 79.5% (active).
`CCCCc1nnc(NC(=O)CS(=O)(=O)Cc2ccccc2)s1` was tested, and the inhibition was 30.2% (active).
Compound `CN(C(=O)c1cccc(NC(=O)Cc2ccc([N+](=O)[O-])cc2)c1)C1CCC1` has an inhibition of -2.37%.
`Cc1cccc(OCC(=O)Nc2ccc(C(=O)O)cc2NC(=O)COc2cccc(C)c2)c1` gave an inhibition of -0.14%.
With `C=CCNC(=S)N/N=C/c1ccc(OCc2ccccc2)cc1` the inhibition was 51.2% (active).
With `CN1CCC(N(C)C(=O)c2ccc(Cl)c(S(=O)(=O)Nc3ccc(Cl)cc3)c2)CC1` the inhibition was 4.93%.
Work on `O=C(Cn1c(-c2cscn2)nc2ccccc21)Nc1ccc(Cl)cc1` yielded an inhibition of -17.7%.
`CCc1ccc(CN(C)C(C)C(=O)Nc2ccc(S(=O)(=O)N3CCCC3)cc2)cc1` (stereo not given) was tested, and the inhibition was 2.24%.
`COc1ccc(C)cc1NC(=O)CSc1nnc(CC(=O)Nc2ccccc2F)n1C` was tested, and the inhibition was -5.79%.
With `CC1(c2ccc3ccccc3c2)NC(=O)NC1=O` (stereo not given) the inhibition was -8.76%.
In the case of `CC(=O)c1ccc(OCCCC(=O)Nc2ccc(C)c(S(=O)(=O)N3CCOCC3)c2)cc1`, the inhibition is reported as -2.79%.
With `O=C(c1ccc(N2CCOCC2)c([N+](=O)[O-])c1)N1CCN(c2ccccc2F)CC1` the inhibition was -2.67%.
In the case of `COc1cccc(/C=C2\SC(=N)N(c3ccc(F)cc3)C2=O)c1`, the inhibition is reported as 161% (active).
In the case of `O=C(NCc1cccs1)C1CCN(S(=O)(=O)c2ccc3c(c2)OCCO3)CC1`, the inhibition is reported as -6.83%.
`CC(C)NC(=S)N1CCN(C(c2ccccc2)c2ccccc2)CC1` showed an inhibition of -1.91%.
In the case of `O=C(NCCc1ccccc1)c1cccc(NC(=O)c2ccccc2)c1`, the inhibition is reported as -3.44%.
`O=C(CCC1CCCN(Cc2ccc(O)c(Cl)c2)C1)NCc1ccccc1F` (stereo not given) showed an inhibition of -4.54%.
`CCO[C@@H]1OC(C(=O)N2CCOCC2)=C[C@H](C)[C@H]1CCCO` gave an inhibition of -0.99%.
`COc1ccc(-c2nc3cc(C)ccn3c2NC2CCCCC2)cc1SC1CCCCC1` showed an inhibition of -0.092%.
